Assay outcomes as filed in PubChem BioAssay.
An excerpt weighted towards active compounds, which were near 4.7% of everything screened.
TGFb inhibitor: inhibitors of TGF-b signaling. HepG2 CAGA-GFP TGF-b/SMAD3 reporter, GFP fluorescence, 18 h; TGF-beta stimulated, 500 pg/mL final. 1.2% of 410,000 active. Potency, µM (top dose mostly 46.1 µM), actives largely listed as inhibitors; also: nearly all actives have a fitted effect of over 65% in size
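TGF-beta reporter screen: HEPG2 CAGA-GFP, 1% FBS, 500 pg/mL TGF-beta final, 18 h; per-cell GFP summed per well; curves fitted and categorized by class.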
ATXN2 expr inh: reduces ATXN2 reporter expression in HEK-293 cells; Potency, µM (titrated, usually from 57 µM), hits mostly inhibitors; HEK-293 ATXN2-luciferase reporter, luminescence, 24 h; 0.72% of 360,000 active; AID 1745845; also: nearly all actives have a fitted effect of over 55% in size
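ATXN2-luciferase reporter cells (luciferase flanked by upstream and downstream ATXN2 gene portions) were treated 24 h at 37 °C with compounds at up to 57 uM. SteadyGlo luminescence gave expression; GF-AFC fluorescence gave viability.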
DRD3 antagonist: blocks the human D3 dopamine receptor. P35462. D3R cells, DiscoveRx beta-arrestin luminescence, antagonist mode; active compounds read low. max response, negative = inhibition, %. 2.5% of 360,000 active; in the data active = max response below about -50%; inconclusive = no clear call, values can overlap the other calls
Target sequence (P35462 whole entry, looked up): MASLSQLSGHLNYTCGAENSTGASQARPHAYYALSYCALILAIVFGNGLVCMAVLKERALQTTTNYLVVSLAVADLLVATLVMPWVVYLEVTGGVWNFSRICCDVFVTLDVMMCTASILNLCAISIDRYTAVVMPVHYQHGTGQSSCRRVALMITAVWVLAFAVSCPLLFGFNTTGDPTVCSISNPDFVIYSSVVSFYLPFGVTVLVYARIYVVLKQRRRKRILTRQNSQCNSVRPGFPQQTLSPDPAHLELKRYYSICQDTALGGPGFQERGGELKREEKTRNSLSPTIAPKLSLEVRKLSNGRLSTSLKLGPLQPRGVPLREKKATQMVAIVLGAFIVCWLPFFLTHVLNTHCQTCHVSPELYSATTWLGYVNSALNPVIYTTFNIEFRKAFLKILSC
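Cells expressing the human receptor were seeded at 1500 cells/well, incubated overnight at 37 degrees C in 5% CO2, then exposed to library compounds with dopamine controls for 90 minutes at 37 degrees C before luminescent detection.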
HepG2 tox: kills HepG2 cells in TGF-b inhibitor counter-screen. 0.76% of 410,000 active. Potency, µM (doses to about 46.1 µM), most hits filed as cytotoxic. AID 588856. HepG2 CAGA-GFP viability, ATP luminescence, 18 h
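CellTiter-Glo luminescence gave cytotoxicity after 18 hours at 37 degrees C. The cells were HepG2 CAGA-GFP in 1% FBS DMEM, stimulated with 500 pg/mL TGF-beta after compound addition. %Activity was normalised to no-cell wells (complete cell-killing) and DMSO (no toxicity), and curves were fitted and classified.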
D3 ag: D3 dopamine receptor (human) agonism | P35462 | D3R DiscoveRx beta-arrestin cells, luminescence, 90 min | max activation, % | 0.58% of 410,000 active; in the data active = max activation above about 30%
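Cells at 1500/well, incubated overnight, then treated with pinned compounds (dopamine as control) for 90 min at 37 degrees C. DiscoveRx reagent added for 30 - 60 minutes at room temperature; luminescence read.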
ATXN viability: viability counter-screen for ATXN expression inhibitors; Potency, µM (top dose mostly 56.7 µM), actives largely listed as cytotoxic; AID 651635; 0.49% of 400,000 active; S2 cells (HEK-293 line with an ATXN2-luciferase reporter) viability, CellTiter-Fluor protease fluorescence, 24 h; also: nearly all actives have a fitted effect of over 40% in size
Hits are given with their value; 0 = inactive; ? = inconclusive; - = not tested or not shown; ! = a repeat was not active; [ ] = remark or other dose. Unless noted, calls follow the shape of the dose curve; as a rule, active = well fitted curve in the direction sought with a large enough effect; inconclusive = small, poorly fitted or top-dose-only effect, or another doubt; inactive = no such curve, though single readings can be large; an effect the other way counts as inactive or inconclusive.

SMILES	TGFb inhibitor	ATXN2 expr inh	DRD3 antagonist	HepG2 tox	D3 ag	ATXN viability
CCN1CCN(CCCNC(=O)c2ccc3c(c2)sc2nc(-c4ccc(C)cc4)cn23)CC1	0	-	-	0	0	-
COc1ccc(NC(=O)CCN2CCCCCC2)c(OC)c1	0	0	-55	0	0	0
COc1ccc2nc3cc(Cl)ccc3c(C#N)c2c1	0	0	0	0	0	0
C#CCn1c(=NC(=O)c2ccc(S(=O)(=O)N3CCc4ccccc4C3)cc2)sc2cc(S(N)(=O)=O)ccc21	0	?	0	2.8µM	0	18µM
Cn1nc(-c2ccc(Cl)cc2)c2cc(C(=O)NCCCN3CCCC3)sc21	0	20µM	?	0	0	18µM
CC(=O)NC1CC2CCC(C1)N2Cc1ccc(C)cc1 (stereo unspecified)	0	0	0	0	0	?
Cc1nc([N+](=O)[O-])cn1CC(=O)c1ccc2c(c1)OCCCO2	0	-	-	0	-	-
Cc1cc2oc(C(=O)Nc3cccc(-c4nc5ccccc5o4)c3)c(C)c2cc1Cl	0	0	-	0	0	0
Cc1[nH]n2c(=O)c3c(nc2c1-c1ccc(Cl)cc1)CCC3	0	?	-87	0	0	0
Cc1cc(C)cc(NC(=S)N(CCCN2CCN(C)CC2)Cc2cccs2)c1	0	0	0	0	0	0
CC(C(O)c1ccc(O)cc1)N1CCC(Cc2ccccc2)CC1 (stereo unspecified)	0	0	-88!	0	0	0
CCCCCn1c(CN2CCN(c3ccc(OC)cc3)CC2)nc2c1c(=O)[nH]c(=O)n2C	?	0	-	0	0	0
Cc1nn(-c2ccccc2)c(Cl)c1/C=N/O	0	-	0	0	0	?
Cc1cccc(-c2nc3c(cnn3-c3ccccc3)c(=O)n2-c2ccc(Cl)cc2)c1	?	0	-	0	0	0
COCc1c(C(=O)NC2CCCC2)cnn1-c1nccc(-c2cc(C)sc2C)n1	-	-	-	-	-	0
Cc1cccc(NS(=O)(=O)c2cccc(C(=O)N3CCN(c4ccccn4)CC3)c2)c1	?	0	0	0	0	0
O=C(CN1CCC(C(=O)c2ccc(F)cc2)CC1)Nc1ccccc1Cl	0	0	-56.9	0	0	0
NC[C@H]1O[C@H](O[C@H]2[C@H](O[C@@H]3O[C@H](CO)[C@@H](O)[C@H]3O)C(O)[C@H](N)C[C@@H]2N)[C@H](N)[C@@H](O)[C@@H]1O (stereo partly specified)	-	0[11.3 µM]	-	-	0	0[11.3 µM]
CC1(C)C=Cc2c(c3c(c4c(=O)c(-c5ccc(O)cc5)coc24)OC(C)(C)CC3)O1	14µM	?	0	0	0	-
CCCC(=O)c1ccc(OCc2cn(CC(=O)c3ccc(O)cc3)nn2)cc1	0	?	0	0	0	0
COc1cc(C2CC(=O)c3cnc(NC(=O)COc4ccccc4)nc3C2)cc(OC)c1OC (stereo unspecified)	0	0	0	0	36	0
CC(=O)Nc1ccc(SCC(c2ccccc2)N2CCN(CC(C)C)CCC2=O)cc1 (stereo unspecified)	0	-	-	0	-	-
NC(c1ccccc1)c1csc(Nc2cc(Oc3ccccc3)ncn2)n1 (stereo unspecified)	?	0	0	11µM	0	?
COc1cc(=O)n2c(c1C(=O)NC(C)c1ccco1)CCN(C(=O)c1ccccc1SC)CC2 (stereo unspecified)	-	-	-	-	-	0
CC(C)CC(NC(=O)OCc1ccccc1)C(=O)NC(Cc1ccccc1)C(=O)CCl (stereo unspecified)	10µM	?	0	0	0	-
SMILES	TGFb inhibitor	ATXN2 expr inh	DRD3 antagonist	HepG2 tox	D3 ag	ATXN viability
CCN(CC)C(=O)C1CCCN(c2ccc([N+](=O)[O-])cc2/C=N/NC(=O)c2ccccc2)C1 (stereo unspecified)	0	0	0	0	0	?
OC(CSc1ccccc1)CN1CCN(c2ccc(Cl)cc2)CC1 (stereo unspecified)	0	0	-86	0	0	0
COc1ccc(C(CNC(=O)COc2ccccc2)N2CCCCC2)cc1 (stereo unspecified)	?	0	-116	0	0	0
Cn1c(=O)cc(SCC(=O)N2CCN(c3ccccc3F)CC2)c2ccc(Cl)cc21	0	0	-	0	0	0
COc1ccc2[nH]c(CCc3nc4c(OC)c(OC)ccc4[nH]3)nc2c1OC	0	-	-	0	-	-
OC(COc1ccc2c(c1)OCO2)CN1CCc2ccccc2C1 (stereo unspecified)	?	0	-78	0	0	0
COc1ccc(/C=C/C(=O)CC(O)(c2ccccc2)C(F)(F)F)cc1 (stereo unspecified)	?	0	0	10µM	0	0
COc1ccccc1NC(=S)NNC(=O)c1cc(C)nn1C	0	0	-70	0	0	0
CCC(C)N(CCNC(=O)c1ccc2c(c1)NC(=O)c1ccccc1S2)C1CCCCC1 (stereo unspecified)	?	?	0	11.2µM	0	?
CCOC(=O)c1ccc2ncc(-c3ccccc3)nc2c1	0	0	0	2.51µM	0	0
CN1CCN(c2ccccc2NC(=O)c2ccc([N+](=O)[O-])o2)CC1	?	?	0	2.5µM	0	?
Cc1cc(C)n(-c2nc(NC(C)(C)C)nc(NC(C)(C)C)n2)n1	0	0	-62	0	0	0
Cc1cccc(NC(=O)c2ccc3c(c2)OCCO3)c1	0	0	0	0	0	0
COc1ccc(C(CNC(=O)c2ccc(-c3nc4ccccc4s3)o2)N2CCCC2)cc1 (stereo unspecified)	0	0	-83	0	0	?
O=C(OCCN1CCCCC1)c1cccc(Cl)c1	0	-	-102	0	0	0
CCCCOC(=O)c1ccc(NC(=O)Cc2coc3ccc(C(C)C)cc23)cc1	11µM	?	-	0	0	?
COc1cc(C)c(S(=O)(=O)NC2CC(C)(C)NC(C)(C)C2)cc1C	0	0	0	0	0	0
O=C(CCc1cn(Cc2ccccc2Cl)c2ccccc12)NC1CCCCC1	?	-	-	0	0	-
COc1ccc(OCCNC(=O)C2(C)CCN2Cc2ccc3ccccc3c2)cc1 (stereo unspecified)	14.1µM	?	0	0	0	?
NNC(=O)c1ccccc1CO	0	0	0	0	34	0
COC(CNC(=O)c1ccc(N2CCCC2=O)cc1)OC	0	0	-51	0	0	0
Cc1ccccc1NC(=O)c1c(C)oc2ccc(O)c(CN3CCCCCC3)c12	?	-	-	0	0	-
CCC(O)CNC(=O)c1cnn(-c2nccc(-c3cc(C)sc3C)n2)c1C1CC1 (stereo unspecified)	-	-	-	-	-	0
